# Laboratory results reported in PubChem BioAssay.
# A number with no mark means an inactive call. Calls of active or inactive are those of the source. Rule as the data show it, unless noted: active = inhibition above about 30%; inactive = the rest.
# Target: Nuclear receptor coactivator 3 (Homo sapiens) (UniProt Q9Y6Q9)
# Experiment: NCOA3 GAL4-fusion reporter inhibition – cell-based, luminescence, quadruplicate, confirmation (AID 588792;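 active = mean inhibition over 43.08%, the solvent-only control mean plus 3 SD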;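 also: 0% = DMSO treated cells and 100% = gossypol at 36 µM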)
# Conditions: HEK293 GAL4-SRC3 luciferase reporter, at 3.6 µM, hits give high values
# Nuclear receptor coactivator 3 (Homo sapiens), sequence (Q9Y6Q9 whole entry, looked up, the tested form may be a part): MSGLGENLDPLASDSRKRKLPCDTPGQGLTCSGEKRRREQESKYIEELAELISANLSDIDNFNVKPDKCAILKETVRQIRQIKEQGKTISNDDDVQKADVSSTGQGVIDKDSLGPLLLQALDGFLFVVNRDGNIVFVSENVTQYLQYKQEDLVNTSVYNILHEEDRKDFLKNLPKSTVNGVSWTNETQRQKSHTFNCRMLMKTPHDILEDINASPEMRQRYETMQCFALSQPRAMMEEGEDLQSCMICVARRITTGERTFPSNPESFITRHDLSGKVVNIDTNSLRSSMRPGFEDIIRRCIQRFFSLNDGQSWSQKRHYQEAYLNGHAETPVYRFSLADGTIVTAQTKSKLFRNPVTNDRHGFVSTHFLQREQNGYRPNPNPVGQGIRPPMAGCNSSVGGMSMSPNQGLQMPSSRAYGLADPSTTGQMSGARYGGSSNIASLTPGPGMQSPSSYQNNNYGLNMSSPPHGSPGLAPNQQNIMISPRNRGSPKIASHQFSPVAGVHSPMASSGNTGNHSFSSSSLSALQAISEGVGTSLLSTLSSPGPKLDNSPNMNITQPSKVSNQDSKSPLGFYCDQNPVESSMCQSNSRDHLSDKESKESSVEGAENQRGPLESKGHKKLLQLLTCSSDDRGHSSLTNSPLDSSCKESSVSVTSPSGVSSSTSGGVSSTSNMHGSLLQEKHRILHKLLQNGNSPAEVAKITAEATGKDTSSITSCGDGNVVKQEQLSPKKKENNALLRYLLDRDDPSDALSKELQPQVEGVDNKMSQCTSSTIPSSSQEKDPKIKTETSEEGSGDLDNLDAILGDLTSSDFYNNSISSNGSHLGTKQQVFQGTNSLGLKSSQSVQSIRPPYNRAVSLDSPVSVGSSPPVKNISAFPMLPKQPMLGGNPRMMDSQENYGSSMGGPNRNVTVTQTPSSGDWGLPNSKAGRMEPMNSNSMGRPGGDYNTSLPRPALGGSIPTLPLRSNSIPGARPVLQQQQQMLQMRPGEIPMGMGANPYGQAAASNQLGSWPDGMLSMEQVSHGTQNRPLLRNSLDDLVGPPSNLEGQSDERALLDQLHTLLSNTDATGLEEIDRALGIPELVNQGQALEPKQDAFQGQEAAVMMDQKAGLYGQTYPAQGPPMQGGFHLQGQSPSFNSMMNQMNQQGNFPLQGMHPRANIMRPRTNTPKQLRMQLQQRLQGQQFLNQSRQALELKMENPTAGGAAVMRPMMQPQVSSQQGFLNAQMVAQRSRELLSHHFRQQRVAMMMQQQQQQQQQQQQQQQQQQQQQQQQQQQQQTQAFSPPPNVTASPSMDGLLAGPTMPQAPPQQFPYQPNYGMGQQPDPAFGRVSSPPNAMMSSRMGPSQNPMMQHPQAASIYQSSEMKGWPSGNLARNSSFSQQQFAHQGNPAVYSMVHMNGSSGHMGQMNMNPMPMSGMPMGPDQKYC
row,Structure (SMILES),inhibition
1,C=CCc1cccc(/C=N/NC(=O)C[n+]2ccccc2)c1O,24.3%
2,CCCCN(CCCC)C(=O)CSc1nnc(-c2cc(OC)c(OC)c(OC)c2)o1,-1.92%
3,Cc1cc(C=C2C(=O)c3ccccc3C2=O)c(C)n1-c1cccc(C(=O)O)c1,23.3%
4,COc1ccc(NC(=O)c2sc(=O)n(Cc3ccccc3C#N)c2C)cc1OC,7.52%
5,O=C(N/N=C/c1ccc(O)cc1O)c1ccc(NC(=O)C2CCCCC2)cc1,9.15%
6,Cc1nc(NCc2ccccn2)c2ccccc2n1,-6.68%
7,C=CCOn1c(C)c(C(C)=O)c2c3nonc3ccc21,42%
8,CCN(CC)CCCNc1nc2cc(OC)c(OC)cc2c2nc(-c3cccnc3)nn12,-30.7%
9,CO[C@@]12[C@@H]3N[C@@H]3CN1C1=C(C(=O)C(N)=C(C)C1=O)[C@@H]2COC(N)=O,35.1%
10,CC(=O)N1CCCc2cc(S(=O)(=O)N3CCCC(C(=O)NCc4ccc(Cl)cc4)C3)ccc21 (stereo not given),4.47%
11,COc1cc2c(ccc3cc(OC)c(OC)c(O)c32)cc1O,56.5% (active)

# System: transactivating tegument protein VP16 (Human herpesvirus 1), Gal4-VP16 luciferase reporter
# Experiment: repression of VP16-driven luciferase reporter – cell-based, luminescence, high throughput, counter-screen for SRC3 inhibitor project (AID 588794)
# Conditions: mammalian cells, at 3.6 µM, hits give high values
row,Structure (SMILES),inhibition
1,Cc1cccc(NC(=O)c2cc(-c3cccnc3)nc3c(C)cccc23)n1,1.11%
2,CCOC(=O)c1cccc(NC(=O)CSc2nc3cccnc3n2C)c1,25.1%
3,Cc1ccc(C)c(S(=O)(=O)N2CCCCC2CCNC(=O)C(=O)NCc2ccncc2)c1 (stereo not given),7.08%
4,CC(=O)Nc1cccc(C(=O)/C=C/c2ccc(Br)cc2)c1,11%
5,COc1ccc(NC(=O)c2oc3ccc(S(=O)(=O)N4CCC5(CC4)OCCO5)cc3c2C)cc1,8.97%
6,CCCCCCCN1C2=NCCCN2c2ccccc21,21%
7,CCCn1nc(C(=O)NCC2COc3ccccc3O2)c2ccccc2c1=O (stereo not given),3.2%
8,O=C(COc1ccccc1[N+](=O)[O-])Nc1ccc(N2CCN(C(=O)c3cccs3)CC2)cc1,7.15%
9,Cc1cccc(OCC(O)Cn2c(=N)n(CCN3CCCCC3)c3ccccc32)c1 (stereo not given),20.6%
10,O=C(NCC1CCCO1)c1cccc2c1C(=O)c1ccc(N3CCC(Cc4ccccc4)CC3)cc1S2(=O)=O (stereo not given),10.6%
11,C=CC[C@@H](CC(=O)NCCO)C(=O)NC[C@H](OC(=O)[C@@H](CC=C)Cc1ccc(F)cc1)c1ccccc1,2.08%
12,Cc1nc2ccccn2c1-c1ccnn1S(=O)(=O)c1ccc(F)cc1,12.3%
13,CC(C)(CC(=O)O)CC(=O)Nc1ccc(Oc2ccc(C(C)(C)C)cc2)nc1,0.08%
14,CN1CCN(S(=O)(=O)c2cccc(C(=O)N(C)CC(=O)Nc3ccc(Cl)c(Cl)c3)c2)CC1,17.9%
15,CCSc1nsc(NC(=O)Nc2cccc(F)c2)n1,15.4%
16,CC1(C)CC(=O)C=C(C#CC2(O)CCCCC2)C1,1.31%
17,CCc1ccc(OCC(=O)NC(NC(=S)Nc2ccc(Cl)cc2)C(Cl)(Cl)Cl)cc1 (stereo not given),0.6%
18,Cc1ccc(S(=O)(=O)N(C)c2ccc(OCC(=O)OCc3c(C)noc3C)cc2)cc1,-6.86%
19,O=C(CNc1cccc2ccccc12)N/N=C/c1ccc[nH]1,5.09%
20,Cc1ccc(C)c(N2CCN(C(=O)C34CC5CC(C3)CC(n3nnc(C)n3)(C5)C4)CC2)c1,29.6% (active)
21,Cc1nn(C)c(C)c1CN(C)C(=O)c1cnn2c1NC(c1ccccc1)CC2C(F)(F)F (stereo not given),3.17%
22,O=[N+]([O-])c1ccc(N=Nc2c(Cl)cc(O)cc2Cl)cc1,66% (active)
23,Cc1ccc(NC2=C/C(=N/S(=O)(=O)c3cccs3)c3ccccc3C2=O)cc1,82% (active)
24,O=C(NNc1ccc(O)cc1)c1ccc(Br)cc1,63.4% (active)
25,COc1ccccc1NS(=O)(=O)c1cc(NC(=O)c2[nH]c(C)c(C(C)=O)c2C)ccc1N1CCOCC1,-14.8%
26,CCCCCCSc1ccc([C@H]2N[C@@](CC(C)C)(C(=O)OC)[C@H]3C(=O)N(C)C(=O)[C@@H]23)cc1OC,-10.5%
27,Cc1[nH]n(-c2ccccc2)c(=O)c1/C=N/Nc1nncc(-c2ccccc2)n1,67.5% (active)
28,Cc1cccc(Nc2ncnc(N)c2[N+](=O)[O-])n1,4.32%
29,CC12CN3CC(C)(CN(C1)C3c1ccccc1F)C2 (stereo not given),4.18%
